{
  "source": "paper PMC12820563",
  "about": "“FoxP3 forms a head-to-head dimer in vivo and stabilizes its multimerization on adjacent microsatellites”",
  "note": "In all, about 16,000 sequences were measured (“rpm ratio (pull-down/input)”: median about 0.5, highest 2% from about 5.5 on). What follows is part of a selection rich in the highest values, with near analogues and random picks from the rest.",
  "data": [
    {"target": "T1, MBP-FoxP3dN (Mus musculus, UniProt Q99JB6 188-423)", "T1 sequence": "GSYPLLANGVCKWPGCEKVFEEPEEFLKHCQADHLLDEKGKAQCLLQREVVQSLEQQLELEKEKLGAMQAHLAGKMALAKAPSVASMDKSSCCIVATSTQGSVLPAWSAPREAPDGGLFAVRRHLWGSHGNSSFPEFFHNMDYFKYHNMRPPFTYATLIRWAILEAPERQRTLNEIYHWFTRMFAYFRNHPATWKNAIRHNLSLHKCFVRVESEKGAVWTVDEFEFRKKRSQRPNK", "experiment": "PD-seq (MBP pull-down with sequencing); 20 mM Tris-HCl pH 7.5, 100 mM NaCl, 1.5 mM MgCl2, 0.4 uM protein, 0.1 uM dsDNA library, 30 min, room temperature, amylose pull-down; high values mean tight binding", "conditions": "protein: recombinant; tags: His6-MBP; chain copies: 2; dsDNA, one strand shown", "procedure,_shortened": "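Protein and DNA were mixed at 0.4 µM and 0.1 µM and held for 30 min at room temperature in Tris pH 7.5 buffer with NaCl and MgCl2; the protein was a His6-MBP-tagged, N-terminally truncated mouse FoxP3 or FoxP1 fragment from E. coli, and the DNA a Klenow-filled double-stranded degenerate library. Amylose resin captured the complexes, which were washed three times. Binding is read as reads-per-million enrichment of pull-down versus input after Illumina sequencing, with replicates pooled.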", "values": [
      {"sequence": "GATGATTGTTCTCCCAGCTGATGAATTGTGACAGTCGAGTAAACAAATTTTCCTAATCTTTCTGTTCAAGCGCCATCTAC", "binding signal": "0.817 RPM ratio (pull-down/input)"},
      {"sequence": "GATGATTGTTCTCCCAGCTGATGAATTAAGACGATCGAGTAAACAAATTTTCCTAATCTTTCTGTTCAAGCGCCATCTAC", "binding signal": "0.207 RPM ratio (pull-down/input)"},
      {"sequence": "GATGATTGTTCTCCCAGCTGATGAATTGGAGCTGTCGAGTAAACAAATTTTCCTAATCTTTCTGTTCAAGCGCCATCTAC", "binding signal": "0.312 RPM ratio (pull-down/input)"},
      {"sequence": "GATGATTGTTCTCCCAGCTGATGAATTGCCCGAGTCGAGTAAACAAATTTTCCTAATCTTTCTGTTCAAGCGCCATCTAC", "binding signal": "0.303 RPM ratio (pull-down/input)"},
      {"sequence": "GATGATTGTTCTCCCAGCTGATGAATTCCGATCATCGAGTAAACAAATTTTCCTAATCTTTCTGTTCAAGCGCCATCTAC", "binding signal": "0.404 RPM ratio (pull-down/input)"},
      {"sequence": "GATGATTGTTCTCCCAGCTGATGAATTTCCGTTATCGAGTAAACAAATTTTCCTAATCTTTCTGTTCAAGCGCCATCTAC", "binding signal": "0.615 RPM ratio (pull-down/input)"},
      {"sequence": "GATGATTGTTCTCCCAGCTGATGAATTTTTAGCCTCGAGTAAACAAATTTTCCTAATCTTTCTGTTCAAGCGCCATCTAC", "binding signal": "0.414 RPM ratio (pull-down/input)"},
      {"sequence": "GATGATTGTTCTCCCAGCTGATGAATTCCCCCACTCGAGTAAACAAATTTTCCTAATCTTTCTGTTCAAGCGCCATCTAC", "binding signal": "0.253 RPM ratio (pull-down/input)"},
      {"sequence": "GATGATTGTTCTCCCAGCTGATGAATTCTGCCTCTCGAGTAAACAAATTTTCCTAATCTTTCTGTTCAAGCGCCATCTAC", "binding signal": "5.87 RPM ratio (pull-down/input)"},
      {"sequence": "GATGATTGTTCTCCCAGCTGATGAATTGCATTTTTCGAGTAAACAAATTTTCCTAATCTTTCTGTTCAAGCGCCATCTAC", "binding signal": "3.02 RPM ratio (pull-down/input)"},
      {"sequence": "GATGATTGTTCTCCCAGCTGATGAATTCTGCATTTCGAGTAAACAAATTTTCCTAATCTTTCTGTTCAAGCGCCATCTAC", "binding signal": "6.51 RPM ratio (pull-down/input)"},
      {"sequence": "GATGATTGTTCTCCCAGCTGATGAATTATACTTCTCGAGTAAACAAATTTTCCTAATCTTTCTGTTCAAGCGCCATCTAC", "binding signal": "0.492 RPM ratio (pull-down/input)"},
      {"sequence": "GATGATTGTTCTCCCAGCTGATGAATTGGCGCATTCGAGTAAACAAATTTTCCTAATCTTTCTGTTCAAGCGCCATCTAC", "binding signal": "6.97 RPM ratio (pull-down/input)"},
      {"sequence": "GATGATTGTTCTCCCAGCTGATGAATTGTACTACTCGAGTAAACAAATTTTCCTAATCTTTCTGTTCAAGCGCCATCTAC", "binding signal": "0.546 RPM ratio (pull-down/input)"},
      {"sequence": "GATGATTGTTCTCCCAGCTGATGAATTAGGAGGGTCGAGTAAACAAATTTTCCTAATCTTTCTGTTCAAGCGCCATCTAC", "binding signal": "0.318 RPM ratio (pull-down/input)"},
      {"sequence": "GATGATTGTTCTCCCAGCTGATGAATTTCAGCATTCGAGTAAACAAATTTTCCTAATCTTTCTGTTCAAGCGCCATCTAC", "binding signal": "4.99 RPM ratio (pull-down/input)"},
      {"sequence": "GATGATTGTTCTCCCAGCTGATGAATTCTTTTACTCGAGTAAACAAATTTTCCTAATCTTTCTGTTCAAGCGCCATCTAC", "binding signal": "0.312 RPM ratio (pull-down/input)"},
      {"sequence": "GATGATTGTTCTCCCAGCTGATGAATTTGTTTATTCGAGTAAACAAATTTTCCTAATCTTTCTGTTCAAGCGCCATCTAC", "binding signal": "7.73 RPM ratio (pull-down/input)"},
      {"sequence": "GATGATTGTTCTCCCAGCTGATGAATTACTGAATTCGAGTAAACAAATTTTCCTAATCTTTCTGTTCAAGCGCCATCTAC", "binding signal": "0.586 RPM ratio (pull-down/input)"},
      {"sequence": "GATGATTGTTCTCCCAGCTGATGAATTTGCAGTATCGAGTAAACAAATTTTCCTAATCTTTCTGTTCAAGCGCCATCTAC", "binding signal": "1.49 RPM ratio (pull-down/input)"},
      {"sequence": "GATGATTGTTCTCCCAGCTGATGAATTGCCTGTGTCGAGTAAACAAATTTTCCTAATCTTTCTGTTCAAGCGCCATCTAC", "binding signal": "0.881 RPM ratio (pull-down/input)"},
      {"sequence": "GATGATTGTTCTCCCAGCTGATGAATTGTCAGAGTCGAGTAAACAAATTTTCCTAATCTTTCTGTTCAAGCGCCATCTAC", "binding signal": "0.234 RPM ratio (pull-down/input)"},
      {"sequence": "GATGATTGTTCTCCCAGCTGATGAATTTTTCGTGTCGAGTAAACAAATTTTCCTAATCTTTCTGTTCAAGCGCCATCTAC", "binding signal": "0.363 RPM ratio (pull-down/input)"},
      {"sequence": "GATGATTGTTCTCCCAGCTGATGAATTTTCCCATTCGAGTAAACAAATTTTCCTAATCTTTCTGTTCAAGCGCCATCTAC", "binding signal": "0.252 RPM ratio (pull-down/input)"},
      {"sequence": "GATGATTGTTCTCCCAGCTGATGAATTCAATTGATCGAGTAAACAAATTTTCCTAATCTTTCTGTTCAAGCGCCATCTAC", "binding signal": "1.07 RPM ratio (pull-down/input)"},
      {"sequence": "GATGATTGTTCTCCCAGCTGATGAATTGAATATGTCGAGTAAACAAATTTTCCTAATCTTTCTGTTCAAGCGCCATCTAC", "binding signal": "0.689 RPM ratio (pull-down/input)"},
      {"sequence": "GATGATTGTTCTCCCAGCTGATGAATTATCCCGGTCGAGTAAACAAATTTTCCTAATCTTTCTGTTCAAGCGCCATCTAC", "binding signal": "0.208 RPM ratio (pull-down/input)"},
      {"sequence": "GATGATTGTTCTCCCAGCTGATGAATTTCAACGGTCGAGTAAACAAATTTTCCTAATCTTTCTGTTCAAGCGCCATCTAC", "binding signal": "0.241 RPM ratio (pull-down/input)"},
      {"sequence": "GATGATTGTTCTCCCAGCTGATGAATTTCGCGCATCGAGTAAACAAATTTTCCTAATCTTTCTGTTCAAGCGCCATCTAC", "binding signal": "1.42 RPM ratio (pull-down/input)"},
      {"sequence": "GATGATTGTTCTCCCAGCTGATGAATTTGCATCATCGAGTAAACAAATTTTCCTAATCTTTCTGTTCAAGCGCCATCTAC", "binding signal": "6.33 RPM ratio (pull-down/input)"},
      {"sequence": "GATGATTGTTCTCCCAGCTGATGAATTGCGCTGATCGAGTAAACAAATTTTCCTAATCTTTCTGTTCAAGCGCCATCTAC", "binding signal": "0.898 RPM ratio (pull-down/input)"},
      {"sequence": "GATGATTGTTCTCCCAGCTGATGAATTATGTATCTCGAGTAAACAAATTTTCCTAATCTTTCTGTTCAAGCGCCATCTAC", "binding signal": "5.75 RPM ratio (pull-down/input)"},
      {"sequence": "GATGATTGTTCTCCCAGCTGATGAATTTTCAACTTCGAGTAAACAAATTTTCCTAATCTTTCTGTTCAAGCGCCATCTAC", "binding signal": "0.307 RPM ratio (pull-down/input)"}
    ]}
  ]
}
